# Where “and” joins values, the source holds several entries; their conditions need not be identical. Identical values can stand only once. Results filed as inconclusive are left out. Entries that show only a call come without a potency. Some compounds were tested as several samples or in several runs, with calls that do not always agree. Calls of active or inactive are those of the source. Unless noted, calls come from the whole dose curve; as a rule, active = well fitted curve in the direction sought with a large enough effect in the repeat runs; inconclusive = weak or mixed curves; inactive = no such curve, though single readings can be large; an effect the other way counts as inactive or inconclusive.
# Key:
# [1] = qHTS assay to identify small molecule antagonists of the estrogen receptor alpha (ER-alpha) signaling pathway using the BG1 cell line in the presence of 0.1 nM 17-beta-estradiol - cell viability counter screen (AID 1259241); note: nearly all actives have a fitted effect of over 40% in size; note: potency is the fitted concentration of half-maximal effect
# Procedure, shortened: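 The cell line endogenously expresses full-length ER-alpha and carries four EREs driving luciferase. Cells are cultured 5 days hormone-free, treated 22 hr with compounds and 0.1 nM estradiol, then viability is read by fluorescence.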
# [2] = qHTS assay to identify small molecule antagonists of the androgen receptor (AR) signaling pathway using the MDA cell line in the presence of 0.5 nM R1881 - cell viability counter screen (AID 1259242); note: nearly all actives have a fitted effect of over 45% in size; note: potency is the fitted concentration of half-maximal effect
# Procedure, shortened: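 qHTS format. MDA-kb2 (MMTV-luc, AR/GR responsive) + cpd + 0.5 nM R1881 final, 16 hr 37C/0% CO2 → CellTiter-Fluor 30 min → fluorescence intensity.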
# [3] = qHTS assay to identify small molecule phospholipidosis (PLD) inducers (AID 1259344; active = well fitted curve in the direction sought with a large enough effect; an effect the other way counts as inactive or inconclusive; note: potency is the fitted concentration of half-maximal effect)
# Procedure, shortened: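 Cells (HepG2, 900 per well) attach for 4 h, receive LipidTOX Red and compound together, incubate 24 h at 37 C, are fixed 30 min with paraformaldehyde/Hoechst, then imaged at one site per well.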
# [4] = qHTS assay to identify small molecule HDAC inhibitors (AID 1259364); note: potency is the fitted concentration of half-maximal effect;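 note: wild-type HCT-116 cells with endogenous class I/II HDAC activity; nearly all actives have a fitted effect of over 45% in size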
# Procedure, shortened: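 Quantitative high-throughput format: overnight-seeded HCT-116 cells got compounds for 2 hr at 37C; HDAC-Glo I/II reagent added, 30 min RT, luminescence measured.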
# [5] = qHTS assay to identify small molecule HDAC inhibitors - cell viability counter screen (AID 1259365); note: nearly all actives have a fitted effect of over 50% in size; note: potency is the fitted concentration of half-maximal effect
# Procedure, shortened: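 Viability readout: CellTiter-Glo luminescence. Wild-type HCT-116 cells, 2hr compound treatment following overnight attachment at 37 C.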
# [6] = qHTS assay to identify small molecule agonists of the sonic hedgehog signaling (Shh) pathway - cell viability counter screen (AID 1259366); note: nearly all actives have a fitted effect of over 50% in size; note: potency is the fitted concentration of half-maximal effect
# Procedure, shortened: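 Viability measured fluorometrically (CellTiter-Fluor, 1hr, 37C) in 3T3 Gli1-Luc reporter cells after 23hr compound exposure within a 24hr incubation at 37C/5% CO2.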
# [7] = qHTS assay to identify small molecule antagonists of the sonic hedgehog signaling (Shh) pathway - cell viability counter screen (AID 1259367); note: nearly all actives have a fitted effect of over 55% in size; note: potency is the fitted concentration of half-maximal effect
# Procedure, shortened: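 Cytotoxicity was assessed in parallel with Shh reporter activity by measuring live-cell protease fluorescence (CellTiter-Fluor) in NIH/3T3 cells stably carrying Gli1-Luc, treated with compound under conditioned medium stimulation for 23 hr plus 1 hr reagent incubation.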
# [8] = biological target: Estrogen receptor (Homo sapiens) (UniProt P03372); assay: qHTS assay to identify small molecule antagonists of the estrogen receptor alpha (ER-alpha) signaling pathway using the BG1 cell line in the presence of 0.1 nM 17-beta-estradiol (AID 1259244); note: nearly all actives have a fitted effect of over 50% in size; note: potency is the fitted concentration of half-maximal effect
# Estrogen receptor (Homo sapiens), sequence (P03372 whole entry, looked up): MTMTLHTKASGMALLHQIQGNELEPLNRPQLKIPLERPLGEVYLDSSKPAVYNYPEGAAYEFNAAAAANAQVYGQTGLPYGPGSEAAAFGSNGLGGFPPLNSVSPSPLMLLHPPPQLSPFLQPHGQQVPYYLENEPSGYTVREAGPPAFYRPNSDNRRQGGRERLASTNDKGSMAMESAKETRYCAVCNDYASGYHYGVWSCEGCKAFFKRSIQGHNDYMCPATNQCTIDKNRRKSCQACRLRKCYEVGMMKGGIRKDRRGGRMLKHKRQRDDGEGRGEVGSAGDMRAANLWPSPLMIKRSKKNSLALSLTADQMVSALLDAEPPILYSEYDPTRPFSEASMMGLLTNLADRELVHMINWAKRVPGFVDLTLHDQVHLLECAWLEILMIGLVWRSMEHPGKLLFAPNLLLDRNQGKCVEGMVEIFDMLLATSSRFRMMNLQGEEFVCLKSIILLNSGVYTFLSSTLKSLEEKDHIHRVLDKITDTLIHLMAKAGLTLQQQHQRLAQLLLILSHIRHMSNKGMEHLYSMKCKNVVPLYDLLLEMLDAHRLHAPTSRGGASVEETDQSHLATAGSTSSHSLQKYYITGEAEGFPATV
# Procedure, shortened: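 Reporter is a stably transfected luciferase under four estrogen responsive elements in VM7Luc4E2 cells expressing native full-length ER-alpha; inhibition of 0.1 nM (final) 17beta-estradiol-driven signal over 22 h is read by luminescence.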
# [9] = biological target: Androgen receptor (Homo sapiens) (UniProt P10275); assay: qHTS assay to identify small molecule antagonists of the androgen receptor (AR) signaling pathway using the MDA cell line in the presence of 0.5 nM R1881 (AID 1259243); note: nearly all actives have a fitted effect of over 50% in size
# Androgen receptor (Homo sapiens), sequence (P10275 whole entry, looked up): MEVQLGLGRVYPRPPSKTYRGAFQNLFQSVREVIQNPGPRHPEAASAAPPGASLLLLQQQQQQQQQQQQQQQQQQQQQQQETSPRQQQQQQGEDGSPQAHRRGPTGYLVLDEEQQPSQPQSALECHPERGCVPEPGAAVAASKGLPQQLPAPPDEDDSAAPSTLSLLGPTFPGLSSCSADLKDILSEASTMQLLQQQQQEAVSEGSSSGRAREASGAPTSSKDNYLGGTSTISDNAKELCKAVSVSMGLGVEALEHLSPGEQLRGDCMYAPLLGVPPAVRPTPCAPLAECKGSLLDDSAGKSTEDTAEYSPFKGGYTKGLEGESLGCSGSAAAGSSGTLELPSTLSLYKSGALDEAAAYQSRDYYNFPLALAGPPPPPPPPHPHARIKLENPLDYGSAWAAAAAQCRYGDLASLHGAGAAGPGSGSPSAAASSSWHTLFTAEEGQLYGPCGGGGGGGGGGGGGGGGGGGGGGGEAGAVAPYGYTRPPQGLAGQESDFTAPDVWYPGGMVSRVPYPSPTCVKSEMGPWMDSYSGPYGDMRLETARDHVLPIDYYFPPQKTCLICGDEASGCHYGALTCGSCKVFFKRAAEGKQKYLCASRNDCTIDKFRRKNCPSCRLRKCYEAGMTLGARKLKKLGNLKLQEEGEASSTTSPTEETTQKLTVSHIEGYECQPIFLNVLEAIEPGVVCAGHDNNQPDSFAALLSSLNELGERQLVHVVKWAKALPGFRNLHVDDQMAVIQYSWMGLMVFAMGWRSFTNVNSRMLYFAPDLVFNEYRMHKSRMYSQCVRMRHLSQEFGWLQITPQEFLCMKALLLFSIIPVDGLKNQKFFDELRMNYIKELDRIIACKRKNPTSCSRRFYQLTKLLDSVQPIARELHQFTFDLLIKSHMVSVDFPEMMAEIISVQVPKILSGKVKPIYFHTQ
# Procedure, shortened: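 Antagonist mode quantitative HTS in MDA-kb2 MMTV-luciferase cells, agonist R1881 at 0.5 nM final, 16 hr exposure at 37C and 0% CO2, luminescent detection.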
SMILES,Potency [1],Potency [2],Potency [3],Potency [4],Potency [5],Potency [6],Potency [7],Potency [8],Potency [9]
CC1CC(OC(=O)C(O)c2ccccc2)CC(C)(C)N1C (centres undefined),inactive,inactive,inactive,inactive,inactive,inactive,inactive,–,–
O=C1NCCN1CCO,–,inactive,–,inactive,inactive,inactive,inactive,–,–
CN1CC(=O)N2[C@H](c3ccc4c(c3)OCO4)c3[nH]c4ccccc4c3C[C@@H]2C1=O,–,inactive,–,inactive,inactive,inactive,inactive,inactive,–
CC(=O)Oc1ccc([N+](=O)[O-])cc1CCl,54.5 µM (active),30.6 µM (active),–,inactive,inactive,27.3 µM (active),27.3 µM (active),inactive,–
COc1cc(Nc2c(C#N)cnc3cc(OCCCN4CCN(C)CC4)c(OC)cc23)c(Cl)cc1Cl,inactive,29.8 µM (active),–,inactive,inactive,29.8 µM (active),inactive,–,–
O=C(OCC(O)CO)c1ccccc1Nc1ccnc2cc(Cl)ccc12 (centres undefined),inactive,inactive,inactive,inactive,inactive,29.8 µM (active),29.8 µM (active),inactive,–
C=CC(C)(CCC=C(C)C)OC(=O)CC(C)C (centres undefined),inactive,inactive,–,inactive,inactive,inactive,inactive,inactive,–
Clc1cc(Cl)nc(Cl)n1,–,inactive,–,inactive,inactive,inactive,inactive,–,–
Cc1ccccc1S,inactive,inactive,–,–,inactive,inactive,inactive,inactive,–
Nc1cccc2c1CN(C1CCC(=O)NC1=O)C2=O (centres undefined),–,inactive,inactive,–,inactive,inactive,inactive,inactive,–
CC(=O)Nc1cc(S(=O)(=O)O)cc2cc(S(=O)(=O)O)c(N=Nc3ccccc3)c(O)c12,19.3 µM (active),27.3 µM (active),–,inactive,–,27.3 µM (active),24.3 µM (active),–,–
CC(C)c1nc(CN(C)C(=O)N[C@H](C(=O)N[C@@H](Cc2ccccc2)C[C@H](O)[C@H](Cc2ccccc2)NC(=O)OCc2cncs2)C(C)C)cs1,–,inactive,inactive and 10 µM (active),–,inactive,6.68 µM (active),7.5 µM (active),inactive,–
CC(C)(O)c1ccc(CNC(=O)c2cccnc2Oc2ccc3nonc3c2)cc1,inactive,inactive,–,inactive,inactive,–,inactive,–,–
COc1cc(C(=O)NC2CCN(C)CC2)ccc1Nc1ncc2c(n1)N(C1CCCC1)CC(F)(F)C(=O)N2C,–,–,–,inactive,inactive,5.6 µM (active),0.791 µM (active),2.81 µM (active),inactive
CC(C)(C)C(=O)C(=O)O,inactive,inactive,–,–,inactive,inactive,inactive,inactive,–
CC(C)COCC(CN(Cc1ccccc1)c1ccccc1)N1CCCC1 (centres undefined),–,29.8 µM (active),inactive,inactive,inactive,–,–,29.8 µM (active),–
COc1ncnc(NS(=O)(=O)c2ccc(N)cc2)c1OC,inactive,inactive,–,inactive,inactive,inactive,inactive,inactive,–
CCOC(=O)c1ccc(O)c(O)c1,inactive,inactive,–,–,inactive,inactive,inactive,inactive,–
CNC(=O)c1cnn(-c2nc(N)c3ncn([C@@H]4O[C@H](CO)[C@@H](O)[C@H]4O)c3n2)c1,inactive,inactive,–,inactive,inactive,inactive,inactive,inactive,–
CC(=O)OCCN(CCOC(C)=O)c1ccc(N=Nc2ccc([N+](=O)[O-])cc2C#N)cc1,–,54.5 µM (active),–,27.3 µM (active),24.3 µM (active),48.6 µM (active),54.5 µM (active),–,–
CN1CCCN=C1COC(=O)C(O)(c1ccccc1)C1CCCCC1 (centres undefined),inactive,inactive,–,inactive,inactive,inactive,inactive,inactive,–
O=C1c2ccccc2C(=O)C1c1nc2ccccc2c(Br)c1O,inactive,–,–,–,inactive,inactive,inactive,inactive,–
CCCCN(CCN(CCCC)C(=O)N1CCOCC1)C(=O)N1CCOCC1,–,inactive,–,–,inactive,inactive,26.6 µM (active),inactive,inactive
C[C@@H]1CN(CCCn2c3ccccc3c3ccccc32)C[C@H](C)N1,inactive,–,–,inactive,inactive,33.5 µM (active),33.5 µM (active),–,–
C=CC(=O)[O-].C=CC(=O)[O-].[Zn+2],inactive,inactive,–,inactive,inactive,53.2 µM (active),–,inactive,–
C=C/C(C)=C/C/C=C(\C)CCC=C(C)C,inactive,inactive,–,inactive,inactive,inactive,inactive,inactive,–
CN1CCCC(CC2c3ccccc3Sc3ccccc32)C1 (centres undefined),inactive,–,–,inactive,–,–,–,inactive,–
CN(C(=O)CN(CCO)CC(=O)N(C)C(C)(C)Cc1ccccc1)C(C)(C)Cc1ccccc1,inactive,inactive,inactive,inactive,inactive,–,–,–,–
CC(CN(C)C)C(C)(O)Cc1ccc(Cl)cc1 (centres undefined),–,inactive,–,inactive,inactive,inactive,inactive,inactive,inactive
O=c1[nH]ncc2ccccc12,inactive,inactive,–,inactive,inactive,inactive,inactive,inactive,–
